Assay outcomes deposited in PubChem BioAssay by National Center for Advancing Translational Sciences (NCATS).
Hits are enriched below; roughly 11% of the tested compounds scored in any of these assays.
IMPase inh – cell-permeable inhibitors of inositol monophosphatase (IMPase); 120,000 tested, under 10 active; P97697; AID 901; inhibition (IP1 accumulation), % at 46.1 µM; CHO-M1 cells, IP1 accumulation, HTRF TR-FRET ratio; active means well fitted curve in the direction sought with a large enough effect in the signal ratio, not every such curve was filed as active; inconclusive means small, poorly fitted or top-dose-only effect, or a change in a side signal; inactive means no such curve, though single readings can be large or run the other way; the % refers to the signal ratio;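 further: cells stimulated with carbachol in lithium chloride buffer; higher means more IMPase inhibition seen as more IP1 and lower FRET ratio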
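CHO-M1 cells (CHO stably expressing M1 receptor), compound up to 46 uM final, stimulated with carbachol (50 uM as added) in buffer with 50mM LiCl, pH 7.4, 30 min at 37C. Cytosolic IP1 read by TR-FRET; AC50 from Hill fits.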
IMPase Li inh – IMPase inhibition in cells with lithium potentiation | CHO-M1 cells, IP1 TR-FRET (IP-One), carbachol + lithium | Potency, µM (series often up to 59.4 µM), most hits filed as inhibitors | actives 0.35% (n = 210,000) | AID 1457; active means well fitted inhibition curve with a large enough effect; inconclusive means small, poorly fitted or top-dose-only effect; inactive means no such curve, though single readings can be large or run the other way;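 further: IP1 builds up when IMPase is blocked and the TR-FRET signal falls; nearly all actives have a fitted effect of over 50% in size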
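IP1 accumulation measured by competitive TR-FRET in lysed CHO-M1 cells after 30 min compound exposure at 37C, with a small lithium addition to potentiate weak responses. Hill-equation AC50 from ratio and donor-channel data.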
PNC inhibitor – inhibitors of perinucleolar compartment assembly | PC3M PTB-GFP, PNC prevalence imaging, 16 h; stronger effect = lower value | activity change (PNC), negative = inhibition, % at 10 µM | actives 3.1% (n = 140,000) | AID 2417;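 active means readout at or below -70, meaning at least 70% loss of cells showing the perinucleolar compartment, a nuclear body marking cancer cells; inconclusive means readout between -30 and a set limit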
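PC3M cells stably expressing PTB-GFP, 750–1000 cells/well, treated 16 h at 37 °C with compound (23 nl of library stock), in duplicate. After paraformaldehyde fixation and Hoechst stain, imaged at 20x; PNC prevalence scored by image analysis.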
HPGD block – inhibitors of human 15-hydroxyprostaglandin dehydrogenase (HPGD); P15428; purified HPGD, NADH fluorescence kinetic, PGE2 substrate; Potency, µM, usual class: inhibitors; actives 4.3% (n = 150,000); AID 894
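NADH formation kinetics: reaction with 30 uM PGE2 and 1 mM NAD+ (final), 20 nM enzyme, Tris-HCl pH 8 with Tween 20, after 15 min compound preincubation at room temperature. Fluorescence change, last versus first of five reads.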
ALDH1A1 block – ALDH1A1 (human) enzyme inhibition. Potency, µM (doses to about 75.3 µM), usual class: inhibitors. P00352. actives 7.3% (n = 220,000). Purified ALDH1A1, NADH fluorescence, propionaldehyde substrate
Target sequence (P00352 whole entry, looked up): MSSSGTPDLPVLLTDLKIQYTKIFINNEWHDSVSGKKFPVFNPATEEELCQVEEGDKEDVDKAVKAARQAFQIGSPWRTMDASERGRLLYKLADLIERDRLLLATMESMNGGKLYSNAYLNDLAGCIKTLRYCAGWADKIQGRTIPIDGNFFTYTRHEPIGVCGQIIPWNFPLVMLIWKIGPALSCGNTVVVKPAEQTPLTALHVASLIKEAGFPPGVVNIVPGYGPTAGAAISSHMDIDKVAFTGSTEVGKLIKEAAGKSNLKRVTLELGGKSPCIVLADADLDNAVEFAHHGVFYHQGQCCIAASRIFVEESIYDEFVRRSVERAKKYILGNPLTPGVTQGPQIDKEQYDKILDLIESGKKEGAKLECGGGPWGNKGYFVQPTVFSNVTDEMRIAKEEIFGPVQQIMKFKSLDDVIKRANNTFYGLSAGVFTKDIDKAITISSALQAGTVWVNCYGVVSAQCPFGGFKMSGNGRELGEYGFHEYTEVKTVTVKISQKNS
Numbers stand for hits; [ ] = another dose, or the depositor's remark. Unless noted, the call rests on the fitted dose curve; in most records, active means well fitted inhibition curve with a large enough effect (not every such curve was filed as active); inconclusive means small, poorly fitted or top-dose-only effect, or another doubt; inactive means no such curve, though single readings can be large or run the other way.

For Oc1ccc(CCC2CCCCN2Cc2nc(C3CC3)no2)cc1 (stereo not given) the results were IMPase Li inh inactive and ALDH1A1 block inactive.
Cc1cc(C)nc(NC=C2C(=O)OC(C)(C)OC2=O)n1 was read as ALDH1A1 block 4µM.
C[C@@H]1/C=C\CC(=O)OC[C@H](C)C(=O)N[C@@H](C)C(=O)OC1 was read as ALDH1A1 block inactive[13.5 µM].
COC(=O)CNc1nc(C2CC2)nc2c1nnn2Cc1ccccc1Cl was read as IMPase inh inconclusive, IMPase Li inh inactive, PNC inhibitor inactive, HPGD block inactive and ALDH1A1 block 1.6µM.
Screening COc1ccc(C(=O)NCc2nnc(SCC(=O)N3CCc4ccccc43)o2)cc1OC returned IMPase inh inactive, IMPase Li inh inactive, PNC inhibitor inactive, HPGD block inactive and ALDH1A1 block inactive.
Screening O=C(c1ccc(-c2ccc([N+](=O)[O-])cc2)o1)N1CCCCC1 returned IMPase Li inh inactive, PNC inhibitor inconclusive, HPGD block 7.1µM and ALDH1A1 block 11µM.
COc1ccc(NS(=O)(=O)CC23CCC(CC2=O)C3(C)C)cc1 (stereo not given) was read as IMPase inh inactive, IMPase Li inh inactive, PNC inhibitor inactive, HPGD block inactive and ALDH1A1 block 7.94µM.
Screening Cc1ccc(-c2nc(C=Nc3ccccc3)c(O)o2)cc1 returned IMPase Li inh inactive and ALDH1A1 block inactive.
Screening COc1cccc(C(=O)NNC2OC(CO)C(O)C2O)c1 (stereo not given) returned IMPase Li inh inactive and ALDH1A1 block inconclusive.
O=C(CN1C(=O)C2CC=CCC2C1=O)NCc1cccs1 (stereo not given) was read as IMPase Li inh inactive and ALDH1A1 block 28µM.
Screening C=CCON/C(CCC)=C1\C(=O)C(C(=O)OC)C(C)(C)CC1=NC (stereo not given) returned IMPase Li inh inactive and ALDH1A1 block inactive.
For COc1ccccc1Nc1ncc(C(=O)N2CCC(C(N)=O)CC2)c2ccccc12 the results were IMPase inh inactive, IMPase Li inh inactive, PNC inhibitor inactive, HPGD block inactive and ALDH1A1 block inactive.
Screening O=C(CCCOc1ccc(Cl)cc1)N1CCCCCC1 returned IMPase inh inactive, IMPase Li inh inactive, PNC inhibitor -99, HPGD block 2.2µM and ALDH1A1 block 7.9µM.
Screening CCNc1ncc2nc(-c3cc(F)cc(F)c3)c(=O)n(CCc3ccccc3)c2n1 returned IMPase Li inh inactive and ALDH1A1 block inconclusive.
Screening Cc1cccc(NCc2ccccc2O)c1 returned IMPase inh inactive, IMPase Li inh inactive, PNC inhibitor inactive, HPGD block 22µM and ALDH1A1 block inactive.
CCC(C)NC(=O)c1cc(-c2ccc(OC)cc2)on1 (stereo not given) was read as IMPase inh inactive, IMPase Li inh inactive, PNC inhibitor inactive, HPGD block inactive and ALDH1A1 block inactive.
`CCOCC(=O)N1CCN(c2ccc([N+](=O)[O-])cc2)CC1` gave IMPase inh inactive, PNC inhibitor inconclusive and ALDH1A1 block 22µM.
For CCCc1nnc(SCC(=O)N2CCOCC2)n1C the results were IMPase inh inactive, IMPase Li inh inactive, PNC inhibitor inactive, HPGD block inactive and ALDH1A1 block inactive.
For COc1ccccc1C(=O)O/N=C(/C)c1ccc(N2C(=O)C3CCCCC3C2=O)cc1 (stereo not given) the results were IMPase inh inactive, IMPase Li inh inactive, PNC inhibitor inactive, HPGD block 25µM and ALDH1A1 block 13µM.
For COC(=O)NC(c1ccccc1)C(C#N)C(=O)OC (stereo not given) the results were ALDH1A1 block inactive[13.5 µM].
`CCn1c(CNc2ccc(F)cc2)nnc1SCC(=O)OC1CCCCC1` gave IMPase inh inactive, IMPase Li inh inactive, PNC inhibitor -114, HPGD block 16µM and ALDH1A1 block inconclusive.
For Cc1[nH]n(-c2ccccc2)c(=S)c1C=NCCCN=Cc1c(C)[nH]n(-c2ccccc2)c1=S the results were IMPase Li inh inactive, PNC inhibitor inconclusive, HPGD block 28µM and ALDH1A1 block 4µM.
